Results taken from PubChem BioAssay AID651812 (National Center for Advancing Translational Sciences (NCATS), 2012).
Hit rate of the full screen: of about 2,100 compounds, about 650 (31%) were called active. About 16% were inconclusive and are not listed. Calls come from the whole dose curve; as a rule, active = well fitted inhibition curve with a large enough effect; inconclusive = small, poorly fitted or top-dose-only effect; inactive = flat fitted curve, though single readings scatter. The list shows a part of the results. Where a call stands in place of a potency, no number is given.

Experiment: qHTS for inhibitors of Vif-A3G interactions: Cherry picks; note: nearly all actives have a fitted effect of over 80% in size
Conditions: HeLa A3G-eYFP + Vif (tagged APOBEC3G with the HIV-1 protein that degrades it), 24 h; Potency: eYFP fluorescence increase; series mostly up to 36.9 µM
Outline: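 Cherry-picked compounds tested at several concentrations on A3G-eYFP/Vif HeLa cells for 24 hours; loss of Vif-driven degradation read as eYFP fluorescence by cytometric plate imaging, 488 nm excitation, 500-530 nm emission.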
Potency is the fitted concentration of half-maximal effect.

SMILES | Potency
Nc1ccc(/C=C/c2cc(Cl)nc3ccccc23)cc1 | 20.6 µM (active)
Cc1cc(N)cc(C)c1-c1c(Br)cc(N)cc1Br | inactive
CCOc1cc(-c2nnc(SCC(=O)NCc3ccccc3)nc2-c2ccc(OC)c(OCC)c2)ccc1OC | inactive
O=CNc1ccc2c3c(cccc13)-c1ccccc1-2 | 15.8 µM (active)
Nc1c(C(=O)c2ccccc2)sc2nsc(SCCN3CCCC3)c12 | 19.8 µM (active)
COc1cc2c(cc1OC)C(C)N(C(=O)c1cc(Cl)nc(Cl)c1)CC2 (stereo unspecified) | inactive
CCCN1C(=O)C(Cc2nc3ccccc3c(=O)n2CC)c2cc(Br)ccc21 (stereo unspecified) | inactive
O=C(Nc1ccc2c(c1)OCCO2)C(=O)c1c[nH]c2ccccc12 | inactive
Cn1c(=O)c2cc(NC(=O)NCc3ccc(F)cc3)ccc2n1C/C=C/c1ccccc1 | inactive
COc1ccc(-c2nnc(NC(=O)c3ccc([N+](=O)[O-])o3)o2)c(OC)c1 | inactive
Cc1cccc(/C=C/C(=O)c2ccc([N+](=O)[O-])o2)c1 | inactive
COc1cccc(/C(O)=C/c2nc3ccc(C(=O)NCCc4cccc(C)c4)cc3[nH]c2=O)c1 | 11.6 µM (active)
Cc1ccccc1OCC(=O)N/N=C/c1ccc(N(C)C)cc1 | inactive
Cc1ccc(N2C(=O)CS/C2=C(\C(Cl)=C(Cl)Cl)[N+](=O)[O-])cc1 | inactive
c1ccc2[nH]c(NN=C3CCCCCC3)nc2c1 | inactive
Cc1sc2ncnc(SCC(=O)NC(C)(C)C)c2c1C | inactive
O=C(O)CSc1c2ccccc2cc2ccccc12 | inactive
N#Cc1ccc(-c2cccnc2)nc1SCC(=O)c1ccccc1 | 16.4 µM (active)
CC(=O)Nc1sc(/C(C#N)=C\c2cccc(Cl)c2)nc1-c1ccc(C)cc1 | 8.2 µM (active)
COc1ccc(OC)c(/C=C/c2nc3ccccc3[nH]c2=O)c1 | 18.4 µM (active)
Nc1c(C(=O)Nc2ccc(S(=O)(=O)N3CCCC3)cc2)sc2nc3cc4c(cc3cc12)CCC4 | 8.2 µM (active)
O=C(COc1ccc(C(=O)c2ccccc2)cc1)NCc1ccc(F)cc1 | inactive

SMILES | Potency
Cc1ccc(NC(=O)Cn2ncc(Cl)c(Cl)c2=O)cc1S(=O)(=O)N1CCCCC1 | inactive
COC(=O)c1sccc1NC(=S)Nc1cc(C)cc(C)c1 | inactive
O=[N+]([O-])c1ccc(N/N=C/C=C/c2ccco2)cc1 | 16.4 µM (active)
CC(=O)c1cccc(NC(=S)N2c3ccccc3CC2C)c1 (stereo unspecified) | inactive
CC(C)(C)c1ccc(Cn2c(=O)cnc3ccccc32)cc1 | inactive
COc1ccc2nc3ccccc3nc2c1NC(=O)c1ccc(Cl)cc1Cl | 2.8 µM (active)
COc1ccc2c(C)cc(SCC(=O)N3CCOCC3)nc2c1 | 18.4 µM (active)
O=C(Nc1nc2ccc(S(=O)(=O)N3CCCC3)cc2s1)C1CCCCC1 | inactive
CN(C)c1ccc(/C=C(\C#N)C(=O)Nc2nc3c(s2)CCN(Cc2ccccc2)C3)cc1 | 1.12 µM (active)
Cc1ccc2nc(/C(C#N)=C/c3ccc(-c4ccc(C(=O)OC(C)C)cc4)o3)[nH]c2c1 | 6.51 µM (active)
COc1cccc(C2=CC(c3cc(Br)ccc3F)n3nnnc3N2)c1 (stereo unspecified) | inactive
CC(=O)c1cccc(-c2ccnc3c2CC(C(=O)Nc2cccc(NS(C)(=O)=O)c2)O3)c1 (stereo unspecified) | inactive
CCN(CC)c1ccc(NC(=O)CSc2nc(C3CC3)nc3ccccc23)cc1C | inactive
N#CC(C(=O)NCc1ccccc1)c1nc2ccccc2nc1N1CCCC1 (stereo unspecified) | 18.4 µM (active)
COc1cc(CCC(=O)Nc2nnc(C)s2)cc(OC)c1OC | inactive
CCCC1=Nc2cc(C(=O)NCc3ccco3)ccc2Sc2ccccc21 | inactive
Cc1ccc2nc3sc(C(=O)N4CCCc5ccccc54)c(N)c3cc2c1 | 14 µM (active)
CSc1nsc(/C=C/Nc2ccc(O)cc2C)c1C#N | 20.6 µM (active)
O=C1NC(=Nc2ccccc2Cl)S/C1=C\c1cc([N+](=O)[O-])ccc1O | inactive
Clc1ccc(-c2csc3ncnc(Sc4nnnn4C4CC4)c23)cc1 | inactive
CCCSc1ncc(Cl)c(C(=O)Nc2sc3c(c2C(N)=O)CCCC3)n1 | 11.6 µM (active)
COc1ccc(NC2=CC(=O)CC(c3ccccc3)C2)c(OC)c1 (stereo unspecified) | inactive

SMILES | Potency
CCn1c(CNC(=O)C23CC4CC(CC(C4)C2)C3)nnc1SCC(=O)Nc1ccc(OC)cc1 | inactive
COc1ccc(-c2cc(-c3cccs3)nc3sc(C#N)c(N)c23)cc1 | 16.4 µM (active)
COc1ccc(C)cc1NCc1cc(=O)oc2cc(-c3ccccc3)c(O)cc12 | inactive
COc1cccc(Cn2c(-c3nonc3NC(C)=O)nc3ccccc32)c1 | inactive
CCCCN(CCCC)c1ccc(/C=C/c2ccnc3ccccc23)cc1 | 16.4 µM (active)
CCOC(=O)c1cc2n(c1/N=C/N(C)C)-c1ccccc1C2=O | 20.6 µM (active)
CCCn1c(SCC(=O)Nc2ccccc2OC)nnc1-c1ccco1 | inactive
S=c1[nH]cnc2sc(-c3ccccc3)cc12 | inactive
O=S(=O)(Nc1cccc2ncccc12)c1cccs1 | inactive
Cc1cc(C)n(S(=O)(=O)/C=C/c2ccccc2)n1 | inactive
O=C(c1ccc(CS(=O)c2ccccc2Cl)o1)N1CCN(c2ccccc2F)CC1 (stereo unspecified) | inactive
CC(=O)Nc1ccc(-c2ccnc3c2CC(C)(C(=O)NCc2ccco2)O3)cc1 (stereo unspecified) | inactive
Cc1cc(/C=N/NC(=O)c2cc3ccccc3o2)c(C)n1C | inactive
Cc1cc2c(cc(C(=O)OCC(=O)NCc3cccs3)n2C(C)C)o1 | inactive
CCN(CC)c1ccc(/C=C(/C#N)c2nc3ccccc3[nH]2)c(OC(C)C)c1 | 0.58 µM (active)
O=C(NNC1=Nc2cccc3cccc1c23)c1ccc(Br)cc1 | 18.4 µM (active)
CCS(=O)(=O)C1=NN2C(=N)/C(=C\c3ccc(SCc4ccco4)o3)C(=O)N=C2S1 | inactive
Cc1cc(N2CCCC2)ccc1/C=C1\NC(=S)N(C)C1=O | 3.66 µM (active)
COc1cc(Cl)c(C)cc1Nc1nc2ccccc2nc1NS(=O)(=O)c1ccccc1 | 16.4 µM (active)
CN(C)c1ccc2ccc3cccc4ccc1c2c34 | 14.6 µM (active)
CCCOc1ccc(C(=O)Nc2cccc(NC(=O)c3ccc(Cl)cc3Cl)c2)cc1 | 10.3 µM (active)
N#C/C(=C\c1ccccc1[N+](=O)[O-])C(=O)NCc1ccccc1 | inactive

SMILES | Potency
COc1ccc(N=Cc2c(O)n(-c3cccc(C)n3)c(=O)c3ccccc23)c(OC)c1 | 13 µM (active)
CN(C)c1ccc(/C=C/c2cc(N(C)C)nc3ccccc23)cc1 | 13 µM (active)
CN1C2CCC1/C(=C/c1cccn1C)C(=O)/C2=C\c1cccn1C | 18.4 µM (active)
Cc1cc(C)c[n+](-c2nc3ccccc3nc2[N-]S(=O)(=O)c2ccc(Br)s2)c1 | 18.4 µM (active)
COc1cc(/C=C(\C#N)c2nc3ccc(C)cc3[nH]2)ccc1OC(C)C | 20.6 µM (active)
COc1ccc(C(=O)/C=C2/c3ccccc3CC(C)(C)N2C)cc1 | inactive
C=CCOc1ccc2nc(NC(=O)OC)[nH]c2c1 | inactive
COCc1ccc(O)c2ncccc12 | inactive
N#Cc1c(-c2ccccc2)c(-c2ccccc2)nn(CC(=O)NNC(=O)Nc2ccccc2)c1=O | inactive
COc1ccc2c(c1)c(/C=C/c1cc[n+](C)cc1)cn2C | 1.98 µM (active)
COc1ccccc1C1c2ccc3ccccc3c2Oc2ncn(CCN(C)C)c(=N)c21 (stereo unspecified) | inactive
O=C(N/N=C/c1ccco1)c1cc(-c2ccncc2)nc2ccccc12 | inactive
CCOc1ccccc1N1CC(c2nc3ccccc3n2Cc2c(C)cc(C)cc2C)CC1=O (stereo unspecified) | inactive
O=c1c(Cl)c2oc3ccccc3nc-2c2ccccc12 | 18.4 µM (active)
N=c1n(CC(=O)c2ccc([N+](=O)[O-])cc2)c2ccccc2n1Cc1ccccc1 | 18.4 µM (active)
CC(=O)N1CCc2nc3sc(C(=O)c4ccc(F)cc4)c(N)c3c(C(F)(F)F)c2C1 | 18.4 µM (active)
O=c1c2cc3ccccc3n2cnn1Cc1ccccc1F | inactive
O=[N+]([O-])c1ccc(N/N=C\c2cccn2-c2ccccc2)nc1 | inactive
CCOC(=O)C1=C(Cc2ccc(F)cc2)C(=O)c2ccccc2C1=O | 20.6 µM (active)
C=CCN1C(=O)c2ccc(C(=O)N(CC(C)C)c3c(N)n(CCCC)c(=O)[nH]c3=O)cc2C1=O | inactive
COc1ccc(N=Cc2oc3ccc4ccccc4c3c2O)cc1 | 7.31 µM (active)
COc1ccc(COc2cc(-c3cccc(OC)c3)nc3ccc(NC(=O)C(C)C)cc23)cc1 | inactive

SMILES | Potency
Nc1c(C(=O)c2ccc(Cl)cc2)sc2nc3c(cc12)CCC3 | 18.4 µM (active)
O=C1CC(c2ccccc2F)c2cc3c(cc2N1)CCC3 (stereo unspecified) | inactive
O=C(Nc1cc(Cl)cc2c1-c1ccc(Cl)cc1C2O)C(Cl)Cl (stereo unspecified) | inactive
CNCC(O)Cn1c2c(c3ccccc31)CCCC2 (stereo unspecified) | inactive
COc1ccccc1/C=C/C=N/n1c(-c2ccc(C)cc2)n[nH]c1=S | inactive
COCCOC(=O)c1[nH]c2c(c1C)C(=O)CC(c1ccccc1)C2 (stereo unspecified) | inactive
O=C(Nc1ccc([N+](=O)[O-])cc1)C(Cc1ccccc1)N1C(=O)c2cccc3cccc(c23)C1=O (stereo unspecified) | 14 µM (active)
COc1cc(OC)c(/C=C/c2ccnc3ccccc23)c(OC)c1 | inactive
Cc1[nH]c2ccccc2c1/C=N/NC(=O)c1cc(-c2ccncc2)nc2ccccc12 | inactive
O=C1N/C(=C\c2ccccc2)c2ccccc21 | inactive
CCOc1ccccc1OCC(=O)N/N=C(\C)Cc1ccc(OC)cc1 | inactive
COc1ccc(N/C=C/C(=O)c2sc(-c3ccccc3)nc2C)cc1 | inactive
COc1ccc(CNCC(=O)Nc2ccccc2-n2cccc2)cc1 | inactive
O=C1C=CC(O)(c2cc(=O)c3c(O)cc(O)cc3o2)C=C1 | inactive
COC(=O)Nc1ccc(S(=O)(=O)N2CCCc3ccccc32)cc1 | inactive
CCOC(=O)c1c(C)nc2sc(C(=O)Nc3ccc(OC)cc3)c(N)c2c1-c1ccc(OC)cc1 | inactive
O=C(Cn1ncc(Cl)c(Cl)c1=O)Nc1ccc2c(c1)OCO2 | inactive
Cc1ccc(S(=O)c2ccc([N+](=O)[O-])c3nonc23)cc1 (stereo unspecified) | 20.6 µM (active)
